Hits are enriched below; roughly 2.7% of the tested compounds scored in any of these assays.
Wnt bcat act: Wnt/beta-catenin pathway activators, primary screen, cell-based, plate reader, single point; Wnt/beta-catenin reporter cell assay, activator; activation, % at 9.35 µM; 300,000 tested, 1.2% active; in the data active means activation above about 30%, passing the limit was not always enough;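 further: 0% = neutral control wells and 100% = positive control wells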
Env fusion inh: inhibitors of HIV-1 Env-driven cell-cell fusion, primary screen, HeLa-JRFL effector, CEM21 target cells, luciferase | 360,000 tested, 1.1% active | inhibition, % at 12.3 µM | AID 651610, 2012;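 active means mean replicate inhibition score of at least 50 and every replicate individually at or above 50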;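 further: 0% = plate neutral controls and 100% = maraviroc near 300 nM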
MITF act: activators of MITF-driven TRPM1 promoter reporter, primary screen, cell-based, SK-MEL-5, luciferase, single point; 300,000 tested, 0.75% active; activation, % at 12.5 µM; SK-MEL-5 TRPM1-promoter luciferase, 24 h; % of positive control, neutral wells = 0; AID 588334, 2011;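 active means mean activation of at least 80% with every replicate also reaching 80%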;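 further: 0% = neutral control wells and 100% = parthenolide positive control wells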
F508del corr: F508del CFTR correction, initial screen, CFBE line, single point; activity (quench increase), % at 7.58 µM; 350,000 tested, 0.36% active; CFBE cells, YFP halide quenching; stimulated with forskolin plus potentiator P3; % fluorescence drop versus neutral controls; AID 720511, 2013;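 active means mean added fluorescence quench of at least 8% versus neutral control, with both replicates also reaching 8%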;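 further: cells transiently co-express mutant CFTR-F508del with the halide-sensitive YFP; corrector assay measuring rescue of mutant channel to the surface after 24 h compound exposure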
GSIS activator: GLuc luminescence reporter in INS-1E cells, primary screen for activators of glucose-dependent secretion of insulin; INS-1E GLuc reporter insulin secretion, 2-3 h; activation, % at 16.6 µM; 370,000 tested, 0.61% active;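 active means lowest replicate activation of at least 40%, so every replicate reaches that level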;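 further: 0% = median of neutral control wells and 100% = median of IBMX positive control wells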
* marks the source's active call; other numbers are inactive results; . = no result shown; [ ] = another dose, or the depositor's remark.

SMILES	Wnt bcat act	Env fusion inh	MITF act	F508del corr	GSIS activator
Cc1ccnc(NC(=O)Nc2cccc(F)c2)n1	80*	-52	28	.	-11
C=C[C@@]1(C)CC(=O)[C@]2(O)[C@@]3(C)[C@@H](O)CCC(C)(C)[C@@H]3[C@H](O)[C@H](OC(C)=O)[C@@]2(C)O1	3	.	11	5	99*
C/C(=N/OCO/N=C(\C)c1ccccc1)c1ccccc1	3	9	-8	5	-1
O=C(O)CCN1c2ccccc2Sc2ccccc21	0	-1	6	-5	69*
CCOc1ccc(-c2nnc(SCC(=O)N3CCN(c4ccccc4)CC3)o2)cc1	-3	-27	-3	4	4
Cc1nc(-c2noc(-c3ccccc3Cl)n2)c(C(F)(F)F)o1	-2	-40	83*	0	18
COc1ccc(S(=O)(=O)CCC(=O)NC2CCCCC2)cc1	-7	.	0	.	.
CC(=O)Nc1cc(-c2cccc(C(=O)NCCN(C)C)c2)cn2c(-c3cccc(C(F)(F)F)c3)cnc12	-24	32	.	-1	170*
Nc1nc2ccc(Cl)cc2cc1C(=O)NCCc1ccc(Cl)cc1Cl	0	1	.	1	62*
COc1ccc(NC(=O)CCCn2c(=O)oc3ccccc32)cc1Cl	17	-17	154*	.	-2
CCC(=O)N1[C@@H]2c3cccc(=O)n3C[C@@H]2[C@@H](CO)[C@@H]1C(=O)NCC1CC1	.	.	.	-2	-9
CN(C)C(=O)c1ccc(-c2ccc([C@@H]3[C@@H](CO)N4C(=O)CN(C(=O)C5CC5)C[C@@H]34)cc2)cc1	.	.	.	0	67*
O=C(Nc1nc(-c2nc3ccccc3s2)cs1)C1CC1	49*	-370	.	-5	.
CC(C)NC(=O)N(C)C[C@@H]1Oc2ccc(NS(C)(=O)=O)cc2CC(=O)N(C)C[C@H]1C	.	.	.	.	5
CC(C)OC(=O)c1ccc2ccc(-c3ccccc3)nc2c1	24	-255	.	-1	-5
COc1ccc2c3c([nH]c2c1)[C@H](CO)N(C(=O)C1CCCC1)CC31CCN(S(C)(=O)=O)CC1	.	.	.	-4	-1
O=c1c2ccccc2sn1-c1ccc(F)cc1	15	-28	-9	-4	145*
COc1cccc(-c2nc(N3CCN(C)CC3)c3ccccc3n2)c1O	4	-62	-21	14*	-2
O=C(C[C@H]1C[C@@H]2c3cc(NC(=O)NC4CCCC4)ccc3O[C@@H]2[C@@H](CO)O1)NCc1ccccn1	.	.	.	2	-7
CO[C@@H]1CN(C)C(=O)c2ccc(NC(=O)CC(F)(F)F)cc2OC[C@@H](C)N(CC2CC2)C[C@@H]1C	.	.	.	-2	7
O=C(CCCC(=O)N(c1ccc2c(c1)OCCO2)C(C(=O)NC1CCCCC1)c1ccc(F)cc1)Nc1ccccn1 (stereo not drawn)	-4	69*	3	.	.
C[C@@H]1CN([C@H](C)CO)S(=O)(=O)c2ccc(-c3ccc(C#N)cc3)cc2O[C@H]1CN(C)Cc1ccccn1	.	-102[16.7 µM]	.	12*	-5
O=C(Nc1ccccc1)C(=O)Nc1ccc2c(c1)N(C(=O)C1CC1)CCC2	42*	-131	92*	3	0
Cc1ccc(-c2cnc3c(c2)C(=O)N([C@H](C)CO)C[C@@H](C)[C@H](CN(C)C(=O)c2ccc(F)cc2)O3)cc1	.	-20[16.7 µM]	.	3	-28
CSCC[C@H](NC(=O)[C@@H]1Cc2ccccc2CN1)C(=O)NC[C@H]1CC[C@H](C(=O)O)CC1	0	2	92*	-2	10
CC(=O)c1cc2c(=O)c3ccccc3oc2nc1C	.	.	30	.	.
Cc1cc(N(C)C)ccc1N=Nc1ccc2ncccc2c1	42*	-74	28	0	-13
C[C@H]1CCCCO[C@@H](CN(C)Cc2ccc3c(c2)OCO3)[C@@H](C)CN([C@@H](C)CO)C(=O)c2cc(NC(=O)Nc3ccc4c(c3)OCO4)ccc2O1	.	84*[16.7 µM]	.	3	-35
COc1ccc(CCNC(=O)COC(=O)CCC(=O)c2cccs2)cc1OC	-2	-17	10	0	38
COc1ccc(-c2cn(CC[C@H]3CC[C@H](N)[C@@H](CO)O3)nn2)cc1	.	3[16.7 µM]	.	2	-7
